From PubChem
TDP1 block: inhibitors of human tyrosyl-DNA phosphodiesterase TDP1; recombinant TDP1, AlphaScreen DNA substrate cleavage; AID 485290; Q9NUW8; 350,000 tested, 0.28% active; Potency, µM (highest dose often 130 µM), for inactives: at the top dose activity change, negative = inhibition, usual class: inhibitors; further: nearly all actives have a fitted effect of over 40% in size
Target sequence (Q9NUW8 whole entry, looked up): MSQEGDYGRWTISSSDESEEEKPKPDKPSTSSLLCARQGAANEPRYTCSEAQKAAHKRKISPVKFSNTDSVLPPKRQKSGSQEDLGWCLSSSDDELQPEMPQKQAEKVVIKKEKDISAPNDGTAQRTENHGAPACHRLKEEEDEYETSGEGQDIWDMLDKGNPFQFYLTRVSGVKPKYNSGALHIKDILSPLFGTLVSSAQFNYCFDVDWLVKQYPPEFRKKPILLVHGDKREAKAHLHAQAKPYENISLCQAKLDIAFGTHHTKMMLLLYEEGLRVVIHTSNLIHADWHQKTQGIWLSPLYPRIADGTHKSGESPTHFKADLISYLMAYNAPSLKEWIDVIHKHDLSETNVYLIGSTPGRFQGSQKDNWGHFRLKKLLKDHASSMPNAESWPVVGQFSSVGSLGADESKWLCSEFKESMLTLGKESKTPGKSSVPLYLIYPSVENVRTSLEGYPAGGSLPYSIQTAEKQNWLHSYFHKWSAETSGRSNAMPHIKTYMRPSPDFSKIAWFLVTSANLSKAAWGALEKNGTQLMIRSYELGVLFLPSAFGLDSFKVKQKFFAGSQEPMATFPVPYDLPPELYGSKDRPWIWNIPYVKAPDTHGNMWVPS
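Steps: enzyme plus compound, 15 min RT; add biotin/phosphotyrosine-FITC oligonucleotide (15 nM final), react 5 min; add donor/acceptor beads (10 ug/ml final), 10 min; read AlphaScreen. Tdp1 at 1 nM final.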
DT40 TDP1 CPT: DT40-hTDP1 cell growth loss with CPT; chicken DT40 Tdp1-/-;hTDP1 cells + 20 nM CPT, ATP luminescence, 48 h; Potency, µM (top dose mostly 46.2 µM), inactives show top-dose activity change, negative = growth inhibition, usual class: inhibitors; 420,000 tested, 12% active; further: nearly all actives have a fitted effect of over 55% in size
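Cell growth measured by CellTiter-Glo luminescence after a minimum 48 h, 37 C compound exposure with 20 nM CPT in Tdp1-knockout DT40 cells stably expressing hTDP1, seeded 400/well; qHTS titration format.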
DT40 TDP1 no CPT: qHTS for Inhibitors of human tyrosyl-DNA phosphodiesterase 1 (TDP1): qHTS in cells in absence of CPT; DT40 Tdp1-/- hTDP1 cells, no CPT, ATP luminescence, 48 h; Potency, µM (doses to about 46.2 µM), for inactives: at the top dose activity change, negative = growth inhibition, usual class: inhibitors; 420,000 tested, 15% active; further: nearly all actives have a fitted effect of over 55% in size
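Readout: luminescence from CellTiter-Glo after 30 min in the dark at RT. Cells: DT40 Tdp1-/- with stable hTDP1, 400/well. Exposure: compounds alone, ≥48 hr, 37 °C.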
RORg inh: blocks mouse ROR gamma transcriptional activity. P51450. Drosophila S2 Gal4-RORgamma UAS-luciferase reporter, 20 h. Potency, µM (top dose mostly 53.6 µM), without a hit: at the top dose activity change, negative = inhibition, most hits filed as inhibitors. 310,000 tested, 5.4% active; further: nearly all actives have a fitted effect of over 60% in size
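Stable Schneider cell line, Gal4 DNA-binding domain fused to ROR gamma, UAS-luciferase. Cmpd 1 hr RT → CuSO4 700 uM final → 20 hr RT → luciferase reagent 10 min → luminescence.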
Gal4-VP16 FLuc: counter-screen for ROR gamma inhibitors: Gal4-VP16 reporter; Drosophila S2 Gal4-VP16 UAS-luciferase, luminescence, 20 h; Potency, µM (doses to about 53.6 µM), without a hit: at the top dose activity, negative = inhibition, most hits filed as inhibitors; 310,000 tested, 3.5% active; AID 2546;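 further: Gal4-VP16 expression switched on by copper sulfate through the metallothionein promoter; nearly all actives have a fitted effect of over 50% in size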
An asterisk follows results filed as active; [ ] = remark or other dose. Shown are actives, neighbours in structure and some others; about 19% of the full set was active somewhere. The call rests on the fitted dose curve; in most records, active means well fitted curve in the direction sought with a large enough effect; inconclusive means small, poorly fitted or top-dose-only effect, or another doubt; inactive means no such curve, though single readings can be large; an effect the other way counts as inactive or inconclusive. On the % scale 0 is the no-effect control and ±100 the full control effect; potency means the concentration at half of the fitted maximal effect.

Screening CC(=O)Nc1ccc(S(=O)(=O)NNC(=O)COc2cc(C)ccc2C(C)C)cc1 returned TDP1 block 8.2%, DT40 TDP1 CPT -28.9%, DT40 TDP1 no CPT -12.4%, RORg inh 5.3% and Gal4-VP16 FLuc -7.1%.
Screening c1ccc2c(c1)[nH]c1c(N3CCCC3)ncnc12 returned TDP1 block 5.2%, DT40 TDP1 CPT 5.8µM*, DT40 TDP1 no CPT 5.17µM*, RORg inh -14.3% and Gal4-VP16 FLuc inconclusive.
For COc1ccc(OC)c(NC(=O)c2cnc(Nc3ccc(C)c(Cl)c3)c3ccccc23)c1 the results were TDP1 block 5.9%, DT40 TDP1 CPT -24.7% and DT40 TDP1 no CPT inconclusive.
Screening O=C(CCSc1nc(-c2ccco2)cc(C(F)(F)F)n1)N1CCN(c2ccccn2)CC1 returned TDP1 block 1.1%, DT40 TDP1 CPT inconclusive, DT40 TDP1 no CPT 16.4µM*, RORg inh 10.2% and Gal4-VP16 FLuc -2.1%.
O=C(CSc1nccn1-c1cccc(Cl)c1)NO was read as TDP1 block 0.0%, DT40 TDP1 CPT inconclusive, DT40 TDP1 no CPT -22.7%, RORg inh -31.6% and Gal4-VP16 FLuc -4.8%.
`Cc1cccc(NC(=S)NNC(=O)c2ccccc2Br)c1` gave TDP1 block 10.7%, DT40 TDP1 CPT inconclusive, DT40 TDP1 no CPT inconclusive, RORg inh 0.891µM* and Gal4-VP16 FLuc inconclusive.
For Cc1cc(C)c(Nc2ncnc3c2cnn3C)c(C)c1 the results were TDP1 block 7.8%, DT40 TDP1 CPT 20.6µM* and DT40 TDP1 no CPT 16.4µM*.
Screening Cc1cc(=O)oc2cc(OCC(=O)N3CCN(c4ccccc4)CC3)ccc12 returned TDP1 block 0.7%, DT40 TDP1 CPT -12.2% and DT40 TDP1 no CPT 0.2%.
O=C(Nc1ccc(Br)cc1F)c1cnn2c1NC(=C1CC1)C=C2C(F)F was read as DT40 TDP1 CPT -15.2% and DT40 TDP1 no CPT -13.9%.
Screening COc1ccc(CCNC(=O)c2c(O)nc3c(C)cccn3c2=O)cc1OC returned TDP1 block -2.0%, DT40 TDP1 CPT 23.1µM* and DT40 TDP1 no CPT inconclusive.
Screening Cc1cc(=O)[nH]c(N/N=C/c2ccco2)n1 returned TDP1 block 3.6%, DT40 TDP1 CPT -8.0%, DT40 TDP1 no CPT -23.5%, RORg inh 12.9% and Gal4-VP16 FLuc 3.4%.
For COc1ccc(-n2nc(C(=O)NCC(=O)N3CCN(C)CC3)c3ccccc3c2=O)cc1 the results were TDP1 block -7.2%, DT40 TDP1 CPT 5.4%, DT40 TDP1 no CPT -10.2%, RORg inh -21.8% and Gal4-VP16 FLuc -1.3%.
Screening O=C(O)CN1C(=O)/C(=C\c2cccc(OCc3ccc(F)cc3)c2)SC1=S returned DT40 TDP1 CPT 0.4%, DT40 TDP1 no CPT 20.8%, RORg inh -0.9% and Gal4-VP16 FLuc 9.2%.
`CCC(C)c1ccccc1NC(=O)c1cc(C)no1` (configuration not stated) gave TDP1 block 3.1%, DT40 TDP1 CPT inconclusive, DT40 TDP1 no CPT -17.1%, RORg inh 22.6% and Gal4-VP16 FLuc -14.3%.
For O=C1Nc2ccccc2C1=Nc1ccc(Br)cc1 the results were DT40 TDP1 CPT -12.4%, DT40 TDP1 no CPT inconclusive, RORg inh -13.4%[1.91 µM] and Gal4-VP16 FLuc -13.7%.
Screening CSc1ncccc1C(=O)N1CCCC(C(=O)c2ccc3ccccc3c2)C1 (configuration not stated) returned TDP1 block 1.2%, DT40 TDP1 CPT inconclusive, DT40 TDP1 no CPT 20.6µM*, RORg inh inconclusive and Gal4-VP16 FLuc 4.1%.
`CCOc1ccc(NC(=O)COC(=O)c2ncc(Cl)c(Cl)c2Cl)cc1` gave TDP1 block 2.8%, DT40 TDP1 CPT -2.5%, DT40 TDP1 no CPT 2.2%, RORg inh -23.7% and Gal4-VP16 FLuc -9.7%.
Screening CCOC(=O)c1cc2c(=O)n3ccccc3nc2n(Cc2ccco2)c1=NC(=O)c1ccc(OC)cc1 returned TDP1 block -7.7%, DT40 TDP1 CPT 6.51µM*, DT40 TDP1 no CPT 5.17µM*, RORg inh -13.2% and Gal4-VP16 FLuc -9.3%.
